These results are taken from PubChem BioAssay AID504621 (Broad Institute, 2011).

Among all 310,000 compounds or so, about 970 (0.31%) were called active. This is one part of a sample in which actives are shown more often than they occur. A number with no mark means an inactive call.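 The calls were made as follows: active = every replicate shows inhibition above about 80%, whatever the replicate mean (limit read from the data); inconclusive = mean inhibition reaches the set limit but some replicate falls short; inactive = the rest.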

The nature of this test: growth inhibition of PfHsp90-expressing yeast, primary screen, antimalarial PfHsp90 inhibitor project, S. cerevisiae, BacTiter-Glo luminescence, single point, set 2 (AID 504621).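 Also: yeast relying on Plasmodium falciparum Hsp90 in place of its own; 0% = DMSO neutral controls and 100% = 20 µM radicicol positive controls.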 The note with it: BacTiter-Glo ATP, 48 h, at 9.4 µM, stronger effect = higher value, yeast lacking PDR1 and PDR3 efflux regulators.
For `O=C(/C=C/c1cccc([N+](=O)[O-])c1)N1CCN(Cc2ccccc2)CC1`, the inhibition is 0.555%.

With `O=C1C(Cl)=C(Oc2ccccc2)C(=O)c2ccccc21`, the inhibition was 104% (active). `CN(O)C(=S)c1ccccc1`: the inhibition is 104% (active). With `O=C(O)C(CCc1ccccn1)c1ccccc1` (stereo not given), the inhibition was -16%.

Regarding `COC(=O)/C=C\C(=O)Nc1cccc([N+](=O)[O-])c1`, the inhibition was 106% (active). As to `CC(C)(C)c1cc(C(=O)N/N=C/c2ccc([N+](=O)[O-])s2)n[nH]1`, the inhibition was -5.37%.

On to `CCN1/C(=C\c2ccc3ccccc3[n+]2CC)Sc2cc(C)ccc21`, for which the inhibition is 87.5% (active).

For the molecule `O=C(NNc1nc(N2CCCC2)nc(N2CCCC2)n1)c1ccccc1`, the inhibition was 16.9%.

Turning to `C=CC[C@@H](Cc1ccc(F)cc1)C(=O)OC[C@H]1CCCN1C(=O)[C@H](CC=C)CC(=O)N(CCO)Cc1ccccc1`, the inhibition was 6.25%. On to `C/C(=N\NC(=O)c1ccccc1F)c1ccccn1`, for which the inhibition was -13%. Turning to `O=C(Nc1nnc(CCOCCOCCc2nnc(NC(=O)c3ccco3)s2)s1)c1ccco1`, the inhibition is 4.41%.

For the molecule `Oc1cccc(/C=N/Nc2ccc(Cl)nn2)c1O`, the inhibition is 1.34%. Take `c1ccc(NCc2cccc3ccccc23)nc1`: the inhibition was 3.43%.

In the case of `c1ccc(CCc2ccccn2)cc1`, the inhibition was 12.1%. Turning to `Cc1ccc(/C=N/NC(=O)c2cc3ccccc3cc2O)o1`, the inhibition was -3.13%.

With `COC(=O)c1ccc(NCc2cc(O)ccc2O)cc1`, the inhibition was 30.3%.

Regarding `O=C(c1ccccc1)N1N=C(c2ccccc2O)CC1c1ccc(Br)cc1` (stereo not given), the inhibition was -6.75%. As to `O=C(O)c1ccc(NN=CC2=C(N3CCOCC3)/C(=C/c3ccccc3)CC2)cc1`, the inhibition was -30.6%. Regarding `O=C(CC(n1cncn1)C(Cl)(Cl)Cl)c1ccc([N+](=O)[O-])cc1` (stereo not given), the inhibition is 123% (active).

For the molecule `COc1ccc(CCC(=O)Nc2ccc(Cl)c(S(=O)(=O)N3CCOCC3)c2)cc1OC`, the inhibition is -12.1%. For `CCCCC(=O)Nc1ccc(C(=O)Nc2cc(C(F)(F)F)ccc2Cl)cc1`, the inhibition is -1.45%. Consider `CC1=C/C(=N\OS(=O)(=O)c2ccccc2)C=CC1=O`, for which the inhibition is 100% (active). For the molecule `O=C(Nc1nc(-c2ccco2)c(-c2ccco2)s1)c1ccco1`, the inhibition was 92% (active). Regarding `C#CCOCCOCCOCCNc1nc(N2CCN(C(=O)Cn3cc(CCO)nn3)CC2)nc(N2CCN(C(=O)[C@H](CCCCN)n3cc(CCCC)nn3)CC2)n1`, the inhibition was -9.73%. As to `COc1cc(C(=O)NCc2ccncc2)cc(Br)c1OCc1ccccc1`, the inhibition was 46.3%. As for `O=C(CCNC(=O)c1ccccc1)Nc1nc2ccccc2s1`, the figure is -3.35%; as for `CCOC(=O)C1CCCN(C(=O)CN(c2ccc(OC)cc2)S(=O)(=O)c2c(C)noc2C)C1` (stereo not given), 14.1%. Take `CSc1ncnc2c1ncn2CC(=O)C1CCC2C3CCC4=CC(=O)CCC4(C)C3CCC12C` (stereo not given): the inhibition was 17%. For the molecule `Oc1ccc2ccccc2c1N=Nc1nccs1`, the inhibition is 131% (active).

With `CC(C)NC(=O)c1ccc(Cl)cc1Cl`, the inhibition is -8.78%. For `COc1ccc(Cl)cc1C=CC=Nc1ccc(S(N)(=O)=O)cc1`, the inhibition was 4.35%. On to `CCC(=O)/C(=C(/O)c1ccccc1)c1nc2ccccc2[nH]1`, for which the inhibition is -12.2%. As to `Cc1cccc(NC(=S)N2CCC(C(=O)c3ccc(F)cc3)CC2)c1`, the inhibition is -3.65%. With `Cn1nccc1C(=O)N1CCCC(C(=O)c2ccc(Oc3ccccc3)cc2)C1` (stereo not given), the inhibition was -45.9%.

On to `CN(CC(=O)O)C(=O)c1ccccc1`, for which the inhibition was 28.8%. With `Cc1cccnc1NC(=O)c1cccc(S(=O)(=O)N2CCN(c3ccc(F)cc3)CC2)c1`, the inhibition is -4.19%. As for `COc1ccc(C(CNC(=O)c2cccc(S(=O)(=O)Nc3ccc(Br)cc3)c2)N(C)C)cc1` (stereo not given), the inhibition is 3.14%.

For `O=C(Cc1ccccc1)n1nc(-c2ccccc2)nc1NCc1ccco1`, the inhibition was -9.78%.

For the molecule `O=C(CN1C(=O)NC2(CCCCCCC2)C1=O)NCc1ccc(F)cc1`, the inhibition was 12.2%. `OCc1ccc(OCCCOc2cccc3cccnc23)cc1`: the inhibition is 24.6%. `Oc1ccccc1/C=N/n1c(-c2cccs2)n[nH]c1=S`: the inhibition was -9.75%. On to `COc1ccc2c(c1)C(=O)CC(c1ccccc1)O2` (stereo not given), for which the inhibition was -30%. As to `Cc1cccc(C)c1NC(=O)C(Cl)C(=O)c1ccccc1` (stereo not given), the inhibition is 106% (active).

As to `CCN1CCC(O)(/C=C/c2ccc(C)cc2)C(C(=O)/C=C/c2ccc(C)cc2)C1` (stereo not given), the inhibition is 19.6%. As to `O=C1C=C(c2ccc(Cl)cc2)C(=O)N1Nc1ccccc1`, the inhibition was 134% (active). On to `COc1ccc(C(=O)/C=C/c2ccc(-c3ccccc3)cc2)cc1CSCC(=O)O`, for which the inhibition is 105% (active). Consider `O=C(CC(O)(C(F)(F)F)C(F)(F)F)Nc1ccc(Cl)c(Cl)c1`, for which the inhibition is 123% (active). Consider `COc1ccc(/C=C/C(=O)c2ccc(NS(=O)(=O)c3ccc(C)cc3)cc2)cc1O`, for which the inhibition is -4.81%. For the molecule `c1ccc2sc(NN=C3CCCC3)nc2c1`, the inhibition was 7.45%. As to `O=S(=O)(NC1CC1)c1ccc(Cl)cc1`, the inhibition is -7.47%.

Turning to `COc1ccc(C(=O)N(C)Cc2ccc(OC)c(OC)c2OC)cc1S(=O)(=O)N1CCOCC1`, the inhibition was 5.5%.

On to `CSc1ncc(Cl)c(C(=O)Nc2cc(C)ccc2C)n1`, for which the inhibition was 7.23%. In the case of `O=C(Nc1ccn(CCCNCc2ccc3[nH]ccc3c2)c(=O)n1)OCc1ccccc1`, the inhibition was -7.16%. For `O=C(Nc1ccc(S(=O)(=O)N2CCOCC2)cc1)C1CCN(S(=O)(=O)c2ccc(Cl)cc2)CC1` the value was -11.4%; for `O=C(/C=C/c1ccc(Cl)c([N+](=O)[O-])c1)c1cccnc1`, 104% (active); for `CCOC(=O)c1ccc(N2C(=O)CC(N3CC(C)OC(C)C3)C2=O)cc1` (stereo not given), 11.2%. Regarding `c1ccc(C(=NNc2nc3ccccc3s2)c2ccccn2)cc1`, the inhibition was 108% (active). For `CC1=CC(=NNS(=O)(=O)c2ccc([N+](=O)[O-])cc2)CC(C)(C)C1` the value was -10.2%; for `Oc1ccc(-c2nc3ccccc3nc2-c2ccc(O)cc2O)c(O)c1`, 6.66%; for `CC(=O)N(C1=C(Cl)C(=O)c2ccccc2C1=O)c1ccc(C(=O)O)cc1`, 13.4%.

With `CCCCCCCCNS(=O)(=O)CCNC1CCCCC1`, the inhibition was 21.1%. Consider `O=C1/C(=C\c2ccc(O)cc2)CCC1CNc1ccc(Cl)cc1` (stereo not given), for which the inhibition is 42.3%. Regarding `O=C(Cc1ccc(Cl)c(Cl)c1)Nc1ccc(SC(F)F)cc1`, the inhibition was 12.6%. As to `NS(=O)(=O)c1ccc(CCNC(=O)c2ccc(Cl)c(S(=O)(=O)N3CCCCCC3)c2)cc1`, the inhibition is -11.9%. For the molecule `O=S(=O)(NC1CC2CCC1C2)c1ccc(Cl)cc1` (stereo not given), the inhibition is 104% (active).

Regarding `CSCCC(NC(=O)COc1ccccc1)C(=O)OCc1ccc(Cl)cc1` (stereo not given), the inhibition is 6.52%.

On to `COc1ccccc1NC(=O)N(O)C1(C#N)CCCCC1`, for which the inhibition was -17.6%. Regarding `CC(C=Cc1ccccc1)=NNS(=O)(=O)c1ccc([N+](=O)[O-])cc1`, the inhibition is -1.29%. Consider `Cc1ccccc1NCC(=O)N/N=C\c1ccc([N+](=O)[O-])s1`, for which the inhibition is -6.37%. On to `O=C(/C=C/c1ccc(Cl)c([N+](=O)[O-])c1)c1ccc(O)cc1`, for which the inhibition was 12.9%. Take `Cc1ccc(S(=O)(=O)N2CCN(C(=O)COC(=O)/C=C/c3cccc(Cl)c3)CC2)c(C)c1`: the inhibition was 4.86%. With `CC(=O)Oc1ccccc1C1=NN(C(C)=O)C(c2ccccc2)C1` (stereo not given), the inhibition was 6.42%. As for `COc1ccc(-c2ccc3c(c2)[C@@H]2C[C@H](N(C)S(=O)(=O)c4ccccc4)[C@H]([C@H](C)O)C(=O)N2CC3)cc1`, the figure is 6.39%; as for `O=C1OCC2=C1C(c1ccc(Cl)cc1)c1cc3c(cc1O2)OCO3` (stereo not given), -15.7%; as for `O=C(NN=Cc1ccccc1O)NN=Cc1ccccc1O`, 15.3%. With `Cc1cc2c(cc1C)NC1(C[C@H]3CCC(=O)N4CC[C@@H](C1)[C@@H]34)C(=NC(C)(C)CC(C)(C)C)N2` (stereo not given in full), the inhibition was 3.65%.

For `CN(CCc1ccccc1)C(=O)c1cccc(NC(=O)Cc2cccc(NC(=O)C3CCCN(C(=O)CCc4ccccc4)C3)c2)c1` (stereo not given), the inhibition was -1.39%. For `COc1ccc(C(=O)Nc2cccc(/C=C(/CCC(=O)O)c3nc4ccccc4s3)c2)cc1` the value was -6.48%; for `CCOc1ccc(C(C)C)cc1S(=O)(=O)n1nc(C)cc1C`, 11.4%. Regarding `O=C(NC1=CC(=O)c2ccccc2C1=O)c1ccccc1`, the inhibition is 54.3%. With `CCCCCCCCCCOC(=O)Cn1c(COc2cccc(OC)c2)[n+](C)c2ccccc21`, the inhibition is -14.9%. Regarding `Cc1cccc(CS(=O)(=O)c2ncc(Cl)c(C(=O)Nc3ccc(F)cc3)n2)c1`, the inhibition was 105% (active). On to `CN(C)CCNC(=O)c1ccc(Cl)c2cc3ccccc3nc12`, for which the inhibition was -3.1%.

Take `CC[C@]12c3[nH]c4ccc(OC)cc4c3CCN1C(=O)C(CC(=O)NCc1ccco1)C[C@@H]2C(=O)N1CCN(C(=O)C2CC2)CC1` (stereo not given in full): the inhibition is 0.556%. For `O=C(Cc1ccccc1)NC(=S)Nc1ccc(N2CCCCC2)cc1`, the inhibition was -35.9%.

Take `O=C(NNC(=O)c1ccccc1O)c1ccccc1O`: the inhibition was -9.27%. As for `O=c1nc2s/c(=C\c3ccco3)c(=O)n2nc1Cc1ccccc1`, the figure is 109% (active); as for `COc1ccccc1C(=O)c1ccccc1C(=O)c1ccccc1`, -29.9%.

As to `CC(=O)CCC(=O)c1ccc2ccccc2c1`, the inhibition was 14.9%. Turning to `S=c1[nH]nc(-c2cc(-c3ccccc3)n[nH]2)n1/N=C/c1c2ccccc2cc2ccccc12`, the inhibition is -28.2%.

What is called inhibition is the change of the read-out against control, counted positive when it falls.
